# Source: paper PMC5540273 (PLoS ONE, 2017)
# Values joined by “and” are separate entries in the source; they are usually repeats but may differ in a detail not shown here. Equal entries are not always repeated. Where two headings read alike, the source gives them in different places.
# Tests used:
# [1] = tested on: T1, LKB1; details: concentration: 1 μM, replicates: in singlicate, n = 1
# T1 construct: gene STK11
# [2] = tested on: T2, LOK; details: concentration: 1 μM, replicates: in singlicate, n = 1
# T2 construct: gene STK10
# [3] = tested on: LRRK2; details: concentration: 1 μM, replicates: in singlicate; n = 1
# [4] = tested on: LTK; details: concentration: 1 μM, replicates: in singlicate; n = 1
# [5] = tested on: LYN; details: concentration: 1 μM, replicates: in singlicate, n = 1
# [6] = tested on: T3, LZK; details: concentration: 1 μM, replicates: in singlicate, n = 1
# T3 construct: gene MAP3K13
# [7] = tested on: MAK; details: concentration: 1 μM, replicates: in singlicate, n = 1
# [8] = tested on: MAP3K15; details: concentration: 1 μM, replicates: in singlicate, n = 1
# [9] = tested on: MAP3K1; details: concentration: 1 μM, replicates: in singlicate, n = 1
# [10] = tested on: MAP3K2; details: concentration: 1 μM, replicates: in singlicate, n = 1
# [11] = tested on: MAP3K3; details: concentration: 1 μM, replicates: in singlicate, n = 1
# [12] = tested on: MAP3K4; details: concentration: 1 μM, replicates: in singlicate, n = 1
# [13] = tested on: MAP4K2; details: concentration: 1 μM, replicates: in singlicate, n = 1
# [14] = tested on: MAP4K3; details: concentration: 1 μM, replicates: in singlicate, n = 1
# [15] = tested on: MAP4K4; details: concentration: 1 μM, replicates: in singlicate; n = 1
# [16] = tested on: MAP4K5; details: concentration: 1 μM, replicates: in singlicate; n = 1
# [17] = tested on: MAPKAPK2; details: concentration: 1 μM, replicates: in singlicate, n = 1
# [18] = tested on: MAPKAPK5; details: concentration: 1 μM, replicates: in singlicate, n = 1
# [19] = tested on: MARK1; details: concentration: 1 μM, replicates: in singlicate; n = 1
# [20] = tested on: MARK2; details: concentration: 1 μM, replicates: in singlicate, n = 1
# 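Note: KINOMEscan kinase panel screen.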
smiles,measurement,setting,value
CSc1ccc(NC2=C(c3ccccc3Cl)C(=O)NC2=O)cc1 [SB-342411],%Inh,[1],12%
same,%Inh,[2],2%
same,%Inh,[3],0%
same,%Inh,[4],7%
same,%Inh,[5],0%
same,%Inh,[6],0%
same,%Inh,[7],0%
same,%Inh,[8],0%
same,%Inh,[9],14%
same,%Inh,[10],0%
same,%Inh,[11],0%
same,%Inh,[12],30%
same,%Inh,[13],0%
same,%Inh,[14],10%
same,%Inh,[15],2%
same,%Inh,[16],6%
same,%Inh,[17],3%
same,%Inh,[18],1%
same,%Inh,[19],3%
same,%Inh,[20],0%
COC(=O)c1cccc(NC(=O)NCCNc2ccnc(Nc3ccc(F)cc3)n2)c1 [GSK1379883],%Inh,[1],16%
same,%Inh,[2],0%
same,%Inh,[3],0%
same,%Inh,[4],0%
same,%Inh,[5],0%
same,%Inh,[6],1%
same,%Inh,[7],26%
same,%Inh,[8],0%
same,%Inh,[9],0%
same,%Inh,[10],0%
same,%Inh,[11],0%
same,%Inh,[12],0%
same,%Inh,[13],0%
same,%Inh,[14],0%
same,%Inh,[15],0%
same,%Inh,[16],0%
same,%Inh,[17],24%
same,%Inh,[18],0%
same,%Inh,[19],0%
same,%Inh,[20],0%
Fc1cccc(COc2ccc(Nc3ncnc4sc(-c5ccc[nH]5)cc34)cc2Cl)c1 [GW707818],%Inh,[1],17%
same,%Inh,[2],28%
same,%Inh,[3],0%
same,%Inh,[4],1%
same,%Inh,[5],0%
same,%Inh,[6],82%
same,%Inh,[7],36%
same,%Inh,[8],0%
same,%Inh,[9],4%
same,%Inh,[10],0%
same,%Inh,[11],0%
same,%Inh,[12],11%
same,%Inh,[13],7%
same,%Inh,[14],4%
same,%Inh,[15],5%
same,%Inh,[16],3%
same,%Inh,[17],9%
same,%Inh,[18],0%
same,%Inh,[19],12%
same,%Inh,[20],1%
CCn1c(-c2ccncc2)nc2cnccc21 [SB-735216],%Inh,[1],0%
same,%Inh,[2],0%
same,%Inh,[3],0%
same,%Inh,[4],0%
same,%Inh,[5],19%
same,%Inh,[6],59%
same,%Inh,[7],12%
same,%Inh,[8],47%
same,%Inh,[9],10%
same,%Inh,[10],6%
same,%Inh,[11],10%
same,%Inh,[12],23%
same,%Inh,[13],12%
same,%Inh,[14],0%
same,%Inh,[15],1%
same,%Inh,[16],0%
same,%Inh,[17],16%
same,%Inh,[18],29%
same,%Inh,[19],16%
same,%Inh,[20],100%
COc1ccc(-c2nc3n(c2-c2ccncc2)CCC3)cc1 [SKF-104493],%Inh,[1]; 1 µM,27% and 21%
same,%Inh,[2]; 1 µM,19% and 11%
same,%Inh,[3],0%
same,%Inh,[4],2%
same,%Inh,[5]; 1 µM,9% and 0%
same,%Inh,[6]; 1 µM,0% and 5%
same,%Inh,[7]; 1 µM,19% and 0%
same,%Inh,[8]; 1 µM,3% and 4%
same,%Inh,[9]; 1 µM,11% and 1%
same,%Inh,[10]; 1 µM,6% and 0%
same,%Inh,[11]; 1 µM,6% and 0%
same,%Inh,[12]; 1 µM,28% and 3%
same,%Inh,[13]; 1 µM,7% and 0%
same,%Inh,[14]; 1 µM,0% and 8%
same,%Inh,[15],0%
same,%Inh,[16],0%
same,%Inh,[17]; 1 µM,12% and 9%
same,%Inh,[18]; 1 µM,13% and 10%
same,%Inh,[19],0%
same,%Inh,[20]; 1 µM,0% and 11%
CNc1nccc(-c2c(-c3ccc(F)cc3)ncn2C2CCN(C)CC2)n1 [SB-222903],%Inh,[1],0%
same,%Inh,[2],3%
same,%Inh,[3],0%
same,%Inh,[4],0%
same,%Inh,[5],0%
same,%Inh,[6],0%
same,%Inh,[7],0%
same,%Inh,[8],0%
same,%Inh,[9],0%
same,%Inh,[10],0%
same,%Inh,[11],0%
same,%Inh,[12],0%
same,%Inh,[13],0%
same,%Inh,[14],0%
same,%Inh,[15],0%
same,%Inh,[16],0%
same,%Inh,[17],0%
same,%Inh,[18],0%
same,%Inh,[19],0%
same,%Inh,[20],0%
O=C(Nc1ccccc1)Nc1ccc(Oc2ccc3nccn3n2)cc1,%Inh,[1],0%
same,%Inh,[2],39%
same,%Inh,[3],0%
same,%Inh,[4],0%
same,%Inh,[5],0%
same,%Inh,[6],0%
same,%Inh,[7],0%
same,%Inh,[8],0%
same,%Inh,[9],0%
same,%Inh,[10],0%
same,%Inh,[11],9%
same,%Inh,[12],21%
same,%Inh,[13],0%
same,%Inh,[14],0%
same,%Inh,[15],0%
same,%Inh,[16],0%
same,%Inh,[17],0%
same,%Inh,[18],0%
same,%Inh,[19],0%
same,%Inh,[20],0%
N#Cc1ccc(Oc2ccc(Nc3ncnc4cc[nH]c34)cc2Cl)cc1,%Inh,[1],29%
same,%Inh,[2],18%
same,%Inh,[3],0%
same,%Inh,[4],6%
same,%Inh,[5],0%
same,%Inh,[6],0%
same,%Inh,[7],13%
same,%Inh,[8],43%
same,%Inh,[9],0%
same,%Inh,[10],9%
same,%Inh,[11],27%
same,%Inh,[12],9%
same,%Inh,[13],0%
same,%Inh,[14],24%
same,%Inh,[15],37%
same,%Inh,[16],27%
same,%Inh,[17],0%
same,%Inh,[18],21%
same,%Inh,[19],3%
same,%Inh,[20],0%
